Screening results from PubChem BioAssay.
Lamin A splicing: LMNA splicing modulation; 200,000 compounds, 0.01% hits; HeLa LMNA splicing GFP/RFP minigene ratio, 48 h; Potency, µM (doses to about 46.1 µM), without a hit: at the top dose ratio change, negative = inhibition, most hits filed as inhibitors; active = well fitted inhibition curve with a large enough effect in the signal ratio, with a control signal flat, not every such curve was filed as active; inconclusive = small, poorly fitted or top-dose-only effect, or effect the other way, or a change in a side signal; the % refers to the signal ratio; note: potency is the fitted concentration of half-maximal effect
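S3 HeLa stable clones carrying a lamin A-EGFP splicing minigene plus DsRed2 were seeded at 600 cells/well in Opti-MEM with 2% FBS, pin-dosed and incubated 48 h at 37°C. Acumen cytometry (488 nm) gave the GFP/RFP total-intensity ratio.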
ALDH1A1 inh: blocks purified human ALDH1A1 activity | 220,000 compounds, 7.3% hits | Purified ALDH1A1, NADH fluorescence, propionaldehyde substrate | AID 1030 | Potency, µM (top dose mostly 75.3 µM), without a hit: top-dose activity, negative = inhibition, usual class: inhibitors;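 note: potency is the fitted concentration of half-maximal effect; plate controls were no enzyme wells and a reference inhibitor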
Target sequence (P00352 whole entry, looked up): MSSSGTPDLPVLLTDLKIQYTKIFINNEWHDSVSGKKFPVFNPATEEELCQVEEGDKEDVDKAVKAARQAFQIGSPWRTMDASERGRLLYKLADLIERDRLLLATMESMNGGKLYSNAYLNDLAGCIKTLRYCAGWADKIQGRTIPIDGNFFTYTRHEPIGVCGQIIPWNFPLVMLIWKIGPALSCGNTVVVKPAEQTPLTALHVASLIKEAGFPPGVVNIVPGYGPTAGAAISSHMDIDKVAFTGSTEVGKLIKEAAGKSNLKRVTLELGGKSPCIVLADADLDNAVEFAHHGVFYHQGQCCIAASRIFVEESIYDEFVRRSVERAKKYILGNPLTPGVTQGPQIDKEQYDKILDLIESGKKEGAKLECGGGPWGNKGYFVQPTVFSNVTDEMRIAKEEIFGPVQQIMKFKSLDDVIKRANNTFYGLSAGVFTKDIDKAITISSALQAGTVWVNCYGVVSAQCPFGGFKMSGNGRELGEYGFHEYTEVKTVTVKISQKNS
PNC assembly inh: blocks assembly of the perinucleolar compartment | 140,000 compounds, 3.1% hits | activity change (PNC), negative = inhibition, % at 10 µM | PC3M PTB-GFP, PNC prevalence imaging, 16 h; active compounds read low;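 active = readout at or below -70, meaning at least 70% loss of cells showing the perinucleolar compartment, a nuclear body marking cancer cells; inconclusive = readout between -30 and a set limit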;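 note: plate controls were DMSO wells for no effect and camptothecin positive control wells for full effect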
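PC3M cells stably expressing PTB-GFP, 750–1000 cells/well, treated 16 h at 37 °C with compound (23 nl of library stock), in duplicate. After paraformaldehyde fixation and Hoechst stain, imaged at 20x; PNC prevalence scored by image analysis.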
HPGD inh: blocks human HPGD enzyme activity | AID 894 | P15428 | Potency, µM, inactives show top-dose activity change, negative = inhibition, actives largely listed as inhibitors | purified HPGD, NADH fluorescence kinetic, PGE2 substrate | 150,000 compounds, 4.3% hits; note: potency is the fitted concentration of half-maximal effect
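NADH formation kinetics: reaction with 30 uM PGE2 and 1 mM NAD+ (final), 20 nM enzyme, Tris-HCl pH 8 with Tween 20, after 15 min compound preincubation at room temperature. Fluorescence change, last versus first of five reads.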
12-hLO inh: inhibitors of human 12-lipoxygenase (ALOX12); purified 12-hLO, xylenol orange hydroperoxide absorbance; Potency, µM (titrated, usually from 57.1 µM), without a hit: top-dose activity change, negative = inhibition, usual class: inhibitors; 150,000 compounds, 0.12% hits; AID 1452; active = well fitted inhibition curve with a large enough effect; inconclusive = small, poorly fitted or top-dose-only effect; note: potency is the fitted concentration of half-maximal effect; nearly all actives have a fitted effect of over 55% in size
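150 nM 12hLO, 25 mM Hepes pH 7.0 + 0.01% Triton X-100; cpd preinc 15 min RT; 40 uM arachidonic acid, 30 min RT; Fe-XO 30 min; A573/A405 ratio as read-out.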
Starred values were filed as active, the others as inactive; ? = inconclusive; · = not tested or not shown; [ ] = remark or other dose. A selection: hits, their analogues and other compounds. The true share with any hit is near 10%. Unless noted, calls come from the whole dose curve; as a rule, active = well fitted inhibition curve with a large enough effect (not every such curve was filed as active); inconclusive = small, poorly fitted or top-dose-only effect, or another doubt; inactive = no such curve, though single readings can be large or run the other way. Unless noted, % is set by controls: 0 for no effect and ±100 for the full control effect.

SMILES | Lamin A splicing | ALDH1A1 inh | PNC assembly inh | HPGD inh | 12-hLO inh
COc1cc2c(cc1OC)CN(C(=O)c1ccco1)CC2 | · | 14µM* | · | · | ·
Cc1c(C(=O)N2CCC(c3nc4ccccc4s3)CC2)oc2ccc(Cl)cc12 | 1%[46 µM] | · | · | · | ·
COc1cc(C(=S)N(C)C)ccc1O | ? | 10µM* | 9 | 18µM* | 0%
O=C(CSc1ncn[nH]1)c1ccccc1 | 20% | ? | 26 | 22µM* | -17%
COc1ccc(N2CCN(C(=O)c3ccc(NS(=O)(=O)c4ccccc4)cc3)CC2)cc1 | ? | -9% | -16 | -29% | 4%
COc1ccc2c(c1)O[C@H](c1ccc3c(c1)OCO3)[C@@H](OC(=O)Nc1ccc(C)c(Br)c1)C2=O | · | -4% | · | 3% | ·
Oc1ccc(C2=Nn3c(nnc3-c3ccco3)SC2)cc1O | -16% | 8.9µM* | ? | 14µM* | ?
C[C@]12CCC(=O)C=C1CC[C@@H]1[C@H]2[C@@H](O)C[C@@]2(C)[C@H]1CC[C@]2(O)C(=O)CO | -19% | · | · | · | ·
Cc1ccc(S(=O)(=O)N2CC=C(c3ccc(F)cc3)CC2)cc1 | ? | 9% | -80* | -14% | 2%
O=S(=O)(NCc1ccc(F)cc1)c1ccc(N2CCCCS2(=O)=O)cc1 | 8%[46 µM] | · | · | · | ·
CC(C)(C)C(=O)NC1CCN(S(C)(=O)=O)CC1 | -2% | 13% | -100* | -9% | -4%
CCOc1ccc(OCC)c(NC(=O)c2cnc3c(-c4ccccc4)c(C)nn3c2C)c1 | -10%[46 µM] | · | · | · | ·
COc1cc(NC(=O)c2ccc(Cl)cc2)c(OC)cc1NC(=O)CN1CCCCC1 | -24%[46 µM] | ? | · | · | ·
N#CCCn1c(C(C#N)(CCC#N)CCC#N)nc2ccccc21 | 1% | 2% | ? | -6% | -4%
CC(C)(C)COS(=O)OCC(C)(C)C | · | -5%[13.5 µM] | · | -1% | 0%[11.4 µM]
CC(=O)Nc1sc2c(c1C#N)CCC(C)C2 (configuration not stated) | · | -7% | · | · | ·
CC1CCc2cc(F)ccc2N1C(=O)CCl (configuration not stated) | -14%[46 µM] | 0.14µM* | · | · | ·
O=C(O)c1cccc(Cn2c(Cl)c(/C=N/NC(=O)c3ccccc3Cl)sc2=O)c1 | 6% | ? | -26 | 28µM* | 3%
O=C(Nc1cc(S(=O)(=O)N2CCOCC2)ccc1O)c1ccc(NS(=O)(=O)c2ccc(Cl)s2)cc1 | 1% | -13% | -134* | -14% | -7%
CCOC(=O)c1sc(NC(=O)CSc2nncs2)c(C(=O)OCC)c1C | ? | ? | 8 | 28µM* | -13%
CCn1c2ccccc2c2cc(CN3CCN(Cc4cc(OC)ccc4O)CC3)ccc21 | · | 35µM* | · | · | ·
O=C(NC1CC(=O)N(c2ccc(Cl)cc2)C1)c1ccc2c(c1)OCO2 (configuration not stated) | -2%[46 µM] | · | · | · | ·
N#Cc1c(NC(=O)C2CCCO2)sc2c1CCCCCC2 (configuration not stated) | ? | 14µM* | -26 | ? | -2%
O=[N+]([O-])c1ccc(CCO)cc1 | · | -5% | · | -5% | 1%
COC(=O)CNC(=O)c1cc(-c2ccncc2)nc2c(C)c(Cl)ccc12 | · | 13µM* | · | · | ·
SMILES | Lamin A splicing | ALDH1A1 inh | PNC assembly inh | HPGD inh | 12-hLO inh
CCOc1ccc(C(=O)Nc2ccc(-c3nnc4n3CCCCC4)cc2)cc1OCC | 5%[46 µM] | · | · | · | ·
CCCN1C(=O)/C(=C\c2nc3ccccc3c(=O)[nH]2)c2ccccc21 | 14%[46 µM] | 4.5µM* | · | · | ·
CCCn1cnc2cc(NC(=O)c3cccs3)ccc21 | · | -7% | · | · | ·
CC(C)CCNC(=O)c1ccc2c(c1)ncn2C1CCCC1 | 9%[46 µM] | ? | · | · | ·
O=C(CCC(=O)c1ccccc1)Nc1ccc(F)c(Cl)c1 | 5%[46 µM] | · | · | · | ·
CCS(=O)(=O)C1=NN2C(=N)/C(=C\c3ccc(SCc4ccco4)o3)C(=O)N=C2S1 | · | 1.8µM* | · | · | ·
O=C(N/N=C\c1cc(Br)cs1)C1COc2ccccc2O1 (configuration not stated) | ? | 20µM* | -28 | -8% | -10%
COc1ccc(OC)c(NC(=O)CSc2nccn2-c2cc(C)cc(C)c2)c1 | -10%[46 µM] | · | · | · | ·
CCOc1ccc(C(=O)NC(=S)Nc2cccnc2)cc1[N+](=O)[O-] | · | -2% | · | · | ·
N#CCCn1cc(C(=O)Nc2ccc([N+](=O)[O-])cc2)c(-c2cccs2)n1 | 3% | 22µM* | 73 | -15% | -6%
COc1cc(-c2cc3n(C)c(C)c(CCC(=O)NC4CCC(C)CC4)c(=O)n3n2)cc(OC)c1OC (configuration not stated) | -7%[46 µM] | · | · | · | ·
O=C(CCC1CCCCC1)Nc1c2c(nn1-c1ccc(F)cc1)CS(=O)(=O)C2 | -15% | 10µM* | -12 | -7% | -1%
O=C(CCSc1ccccc1)NCCSCc1ccccc1 | -16% | ? | -27 | 14µM* | -7%
COc1ccccc1NC(=O)C1CCCN(c2nc(C)cc(C)n2)C1 (configuration not stated) | -10% | ? | 25 | -11% | 6%
COc1ccc(CCNC(=O)c2ccc(CNS(=O)(=O)c3ccccc3)cc2)cc1OC | -12% | 2.5µM* | -20 | -11% | -4%
Cc1cc(-n2c(C)cc(C(=O)CCl)c2C)no1 | ? | 1µM* | · | · | ·
CCN(CC)S(=O)(=O)c1ccc(NC(=S)NC(=O)C(C)C)cc1 | 1% | 28µM* | 0 | -16% | -6%
O=C(Nc1ccc(C(=O)N2CCCC2)cc1)c1ccc2c(c1)OCO2 | 3% | ? | -17 | 6.3µM* | -1%
CCOC(=O)OCC1OC(C#Cc2ccccc2)C=CC1OC(=O)OCC (configuration not stated) | · | 3.5µM* | · | · | ·
NS(=O)(=O)c1ccc(N2CCCC2=O)c([N+](=O)[O-])c1 | -1%[46 µM] | -15% | · | · | ·
COc1ccc(C)cc1NC(=O)C1COc2ccccc2C1 (configuration not stated) | -2%[46 µM] | · | · | · | ·
O=C(COC(=O)CN1C(=O)C(=O)c2ccccc21)OCN1C(=O)c2ccccc2C1=O | -5% | 0.089µM* | 0 | -26% | -1%
CCOc1ccccc1C1C2C(=O)N(c3ccccc3)C(=O)C2ON1c1ccccc1 (configuration not stated) | ? | 22µM* | 20 | -18% | -5%
O=C(c1cccs1)N1CCN(C(=O)C2CCCO2)CC1 (configuration not stated) | -1% | ? | -1 | -9% | 1%
CCNc1oc(COc2ccccc2F)nc1C#N | 4% | ? | -13 | 14µM* | -9%
